Shown are actives, neighbours in structure and some others; about 7.3% of the full set was active somewhere.
ELG1 genotox – genotoxicity induction in ELG1-luciferase HEK293T cells | HEK293T ELG1-luciferase reporter, luminescence, 16 h | Potency, µM (doses to about 46 µM), for inactives: at the top dose activity change, positive = activation, hits mostly activators | actives 1.3% (n = 330,000) | AID 504466; note: % of control where 0% means no effect; nearly all actives have a fitted effect of over 60% in size
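HEK293T cells expressing luciferase-tagged ELG1 were exposed to compound or DMSO vehicle for 16 hr at 37 °C and 5% CO2. Luciferase activity was then measured with ONE-Glo after 30 min at room temperature.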
p53 reactivator – mutant p53 re-activation in reporter cells; H1299 p53-A138V BP100-luciferase reporter, luminescence, 24 h; Potency, µM (doses to about 92.2 µM), for inactives: at the highest dose activity change, positive = activation, hits mostly activators; actives 0.063% (n = 320,000); AID 504706; note: % of control where 0% means no effect; nearly all actives have a fitted effect of over 45% in size
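H1299 (p53-null), stable ts p53-A138V + BP100-Luc; 1000 cells/well, Opti-MEM/10% FBS; cpd 4 pt, 1:5; 24 h, 37 deg C, 5% CO2; detection reagent 10 min RT; luminescence.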
NPC1 promoter act – NPC1 promoter activation | Potency, µM (top dose mostly 9.22 µM), inactives show at the highest dose activation, most hits filed as activators | AID 485313 | Huh7 NPC1 promoter luciferase reporter, 24 h | actives 2.4% (n = 320,000); note: % of control where 0% means no effect; nearly all actives have a fitted effect of over 60% in size
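Stable NPC1-promoter luciferase Huh7 line; cpd (DMSO) 24 h, 37 °C, 5% CO2; Amplite luciferase reagent 10 min RT; luminescence readout. qHTS format.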
SMN2 splice enh – increases expression of the SMN2 splice variant; HEK293 SMN2-luciferase splicing reporter, luminescence, 30-36 h; Potency, µM (top dose mostly 46.1 µM), for the others: top-dose activity change, positive = activation, actives largely listed as activators; actives 2.8% (n = 210,000); note: % of control where 0% means no effect; nearly all actives have a fitted effect of over 55% in size
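qHTS luciferase splicing reporter: luminescence rises when SMN2 exon 7 is included in transfected HEK293 cells. Compound exposure lasted 30-36 h at 37C, with 4.5 mM final sodium butyrate as control, followed by a ONE-Glo read.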
Rab9 promoter act – Rab9 promoter activation | Huh7 Rab9 promoter-luciferase reporter, luminescence, 24 h | Potency, µM (doses to about 9.22 µM), inactives show top-dose activation, negative = inhibition, usual class: activators | actives 2.8% (n = 320,000) | AID 485297; note: % of control where 0% means no effect; nearly all actives have a fitted effect of over 60% in size
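Huh7 cells stably carrying a Rab9 promoter-luciferase reporter, 1500 cells per well in OP-MEM I with 10% FBS, treated with compound 24 hours at 37C. Luciferase activity read by luminescence after 10 minutes with Amplite reagent.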
FLuc counter – firefly luciferase modulation, counter-screen for miR-21 project; P08659; purified FLuc, Km substrates, luminescence inhibition; Potency, µM (top dose mostly 57.5 µM), inactives show top-dose activity change, negative = inhibition, most hits filed as inhibitors; actives 6.9% (n = 360,000); AID 588342;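 note: plate controls were vehicle for no effect and reference inhibitor for full effect; nearly all actives have a fitted effect of over 55% in size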
Target sequence (P08659 whole entry, looked up): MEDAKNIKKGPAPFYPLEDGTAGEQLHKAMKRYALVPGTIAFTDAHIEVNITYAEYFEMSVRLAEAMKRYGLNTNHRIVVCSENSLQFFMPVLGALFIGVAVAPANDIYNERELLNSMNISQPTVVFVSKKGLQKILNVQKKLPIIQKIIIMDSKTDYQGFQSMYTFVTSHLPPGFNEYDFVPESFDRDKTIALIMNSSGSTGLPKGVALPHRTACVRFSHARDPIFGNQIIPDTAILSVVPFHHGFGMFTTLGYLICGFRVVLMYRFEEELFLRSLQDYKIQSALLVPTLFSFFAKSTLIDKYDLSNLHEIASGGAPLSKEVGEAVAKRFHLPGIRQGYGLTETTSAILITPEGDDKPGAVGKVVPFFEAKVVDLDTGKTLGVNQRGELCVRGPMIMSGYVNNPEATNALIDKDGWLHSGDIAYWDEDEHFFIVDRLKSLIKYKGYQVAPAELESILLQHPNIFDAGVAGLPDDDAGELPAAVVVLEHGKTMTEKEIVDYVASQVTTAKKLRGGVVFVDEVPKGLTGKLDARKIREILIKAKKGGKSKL
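Biochemical qHTS of compounds, final roughly 60 µM downward over six points, against 10 nM purified firefly luciferase using Km concentrations of substrates (10 uM D-luciferin, 10 uM ATP) in Tris acetate pH 7.5 buffer; luminescence output.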
Numbers without * were called inactive; ? = inconclusive; / = no result given; [ ] = dose if it differs, or a comment. Calls come from the whole dose curve; as a rule, active = well fitted curve in the direction sought with a large enough effect; inconclusive = small, poorly fitted or top-dose-only effect, or another doubt; inactive = no such curve, though single readings can be large; an effect the other way counts as inactive or inconclusive. Potency is the fitted concentration of half-maximal effect.

SMILES	ELG1 genotox	p53 reactivator	NPC1 promoter act	SMN2 splice enh	Rab9 promoter act	FLuc counter
COc1ccc(S(=O)(=O)N2CCN(C)CC2)cc1C(=O)N1CCCCC1	-4%	11%	2%	/	2%	1%
Cc1cc(=O)[nH]c2nnc(SCC(=O)Nc3cc(C(F)(F)F)ccc3Cl)n12	/	/	/	/	/	3%
Cc1ccc(S(=O)(=O)CC(=O)Nc2ncc([N+](=O)[O-])s2)cc1	-10%	-3%	-1%	/	4%	-1%
CC1CCc2sc(C(=O)N=Nc3c(O)[nH]c4ccccc34)cc2C1 (configuration not stated)	7%	10%	7%	?	12%	?
Cc1noc(C)c1COC(=O)c1ccc2ccccc2n1	2%	?	-3%	-4%	5%	-9%
COc1ccc(OC)c(NC(=O)c2ccc3c(c2)c(C)c(C)n3Cc2ccc(F)cc2)c1	/	/	/	/	/	-9%
Cc1nc(NC(=O)c2cc3c(s2)CCCCC3)sc1C(=O)N(C)C	?	12%	?	?	?	13µM*
O=C(COC(=O)c1ccc(Br)cc1)Nc1cccnc1Cl	4%	1%	-1%	/	-4%	-3%
COc1ccc(S(=O)(=O)N(CCO)c2ccccc2CN(C)C/C=C/c2ccc(Cl)cc2)cc1	/	/	/	-67%	/	/
CCCCSC(=O)Nc1ccccc1	?	13%	-1%	7%	7%	17µM*
COc1ccc(CNC(=O)CSc2nc3ccc(N)cc3s2)cc1	0%	2%	-1%	1%	18%	?
CCOC(=O)c1cnc(SC)nc1Oc1cccc(NS(=O)(=O)c2ccc(C)cc2)c1	0%	-18%	-2%	-10%	0%	1%
Cn1ccnc1SCc1cn2ccccc2n1	?	?	3.2µM*	?	3.2µM*	17µM*
CN1C(=O)C(C)(C)c2cc(S(=O)(=O)N3CCN(c4cccc(Cl)c4)CC3)ccc21	6%	7%	1%	/	-1%	0%
O=C(Cc1ccccc1)Nc1ccc(-c2nnc(-c3ccco3)o2)cc1	2%	29%	0%	1%	8%	3%
C/C(=N\Nc1nc2ccccc2c(=O)n1O)c1ccco1	?	?	30%	/	3.2µM*	11µM*
Cc1ccc(NC(=O)Nc2ccc3c(c2)OCO3)c(OC(F)F)c1	?	11%	2µM*	/	3.5µM*	4.8µM*
CCCc1ccc(-c2cc(C(=O)N3CCN(c4ccccn4)CC3)c3ccccc3n2)cc1	?	11%	?	/	?	0.11µM*
O=C(CCCN1C(=O)/C(=C\c2cccs2)SC1=S)Nc1ccc(C(=O)O)cc1	-13%	3%	-2%	-1%	-1%	?
C=C(C)C(=O)N1CC2(CC(c3cccc(NC(=O)COc4ccc(Cl)cc4)c3)=NO2)C[C@@H]1C(N)=O (some centres not stated)	-5%	4%	1%	/	-7%	12µM*
COc1ccc(NC(=O)c2cc(-c3ccc(C)cc3)on2)cc1OC	-3%	26%	-1%	/	4%	0%
CC(C)COc1ccc(-c2nnc(-c3ccncc3)o2)cc1	15%	?	1.1µM*	19%	0.63µM*	3.4µM*
COc1ccc(-c2nc(Cn3c(SCc4ccc(C)cc4)nc4ccncc43)c(C)o2)cc1OC	0%	6%	14%	16%	?	1.7µM*
Fc1cccc(CSc2ccc(-c3ccco3)nn2)c1	?	?	?	?	?	12µM*
Fc1cccc(Nc2ncnc3c2cnn3-c2ccccc2)c1	?	14%	?	/	?	17µM*
SMILES	ELG1 genotox	p53 reactivator	NPC1 promoter act	SMN2 splice enh	Rab9 promoter act	FLuc counter
CCOC(=O)N1CCC(NC(=O)c2cnc3n(c2=O)CCS3)CC1	2%	-2%	-13%	/	9%	2%
CCOc1ccc(OCC)c(NC(=O)c2cnn(-c3ccc(F)cc3)c2-n2cccc2)c1	/	/	/	/	/	-6%
Cc1ccc(C(CC(=O)N2CCCC2)c2ccccc2)c(O)c1 (configuration not stated)	-1%	-2%	-4%	/	-7%	1%
CCc1ccc(C(=O)Cc2cc3cccc(OC)c3oc2=O)cc1	13%	13%	?	/	?	15µM*
Cc1scc(C(=O)N/N=C/c2ccco2)c1C	?	?	?	11µM*	2.8µM*	11µM*
COc1ccc(OC)c(C(C)NC(=O)Cn2c(=O)cc(C)c3c(C)nn(-c4ccc(C)cc4)c32)c1 (configuration not stated)	/	/	/	/	/	-5%
Cc1[nH]c2ccc3ncccc3c2c1C	3%	3%	1%	-30%	3%	21µM*
COc1ccc(C(=O)NC2CCN(CC(=O)NC3CCCCC3)CC2)cc1	-4%	0%	-2%	/	-4%	4%
COc1ccc(N=C2CCS(=O)(=O)c3sccc32)cc1	?	6%	8%	6%	-5%	?
CCc1ccc(S(=O)(=O)Nc2cccc(-c3ccc4nnc(C)n4n3)c2)s1	14%	0%	-8%	/	-1%	-1%
Cc1ccc(NC(=O)Nc2ccc3c(c2)OCO3)cc1F	9.2µM*	?	1.1µM*	/	1.3µM*	0.6µM*
CCCNC(=O)/C=C/c1ccc(C(C)C)cc1	?	?	22%	?	28%	17µM*
CC(C)CN(C(=O)c1ccc(=O)n(C)n1)c1nc2ccccc2s1	4%	1%	22%	20µM*	26%	-17%
Cc1cccnc1NC(=O)Nc1ccc(F)cc1	?	?	?	17%	?	?
COc1ccc(NC(=O)c2cc3cc(OC)ccc3oc2=N)cc1	10%	0%	9%	-22%	-1%	9.5µM*
C(=N\Nc1nc(-c2ccccn2)nc2ccccc12)/c1ccccc1	-11%	?	-9%	/	-30%	11µM*
COc1ccc(/C=C2/CCc3ccccc3C2=O)cc1OC	?	?	3%	-52%	-2%	3.4µM*
Cc1nn(CC(=O)Nc2ccc3c(c2)nc(CCN2CCCCC2)n3C)c(=O)c2ccccc12	-3%	-1%	-1%	19%	4%	0%
CCN(CC)C(=O)c1cc(-c2ccc(Cl)cc2)on1	/	/	/	10µM*	/	13µM*
COC(=O)c1ccc(COc2ccc(-c3nnn(CC(N)=O)n3)cc2)cc1	-13%	-1%	3%	15%	-4%	-1%
CCC(CC)C(=O)Nc1nc(-c2ccc3c(c2)CCN3C(=O)C2CC2)c(C)s1	-28%	11%	-2%	-30%	-3%	3%
COc1cc2c(cc1OC)C1O[C@](CCCCN3C(=O)c4ccccc4C3=O)(C2)OC2=C1C(=O)c1ccccc1C2=O	/	/	7%[1.84 µM]	/	6%[1.84 µM]	-3%[11.5 µM]
Cc1ccc(Cn2c(/C=C/c3ccco3)nc3ccccc32)cc1	?	?	?	/	?	11µM*
O=c1c2cc(-c3ccccc3)sc2nc2n1N=C(c1ccccc1)CS2	17%	?	2µM*	/	1.8µM*	1.9µM*
Cc1nn(-c2ccc(N3CCCC3)nn2)c(C)c1CCC(=O)N1CCN(c2ccc(F)cc2)CC1	/	/	/	/	/	0%

Screening data (PubChem)
